Values joined by “and” are separate entries in the source; they are usually repeats but may differ in a detail not shown here. Equal entries are not always repeated. About 2,000 (36%) of roughly 5,500 compounds were called active. Not shown: some 18% with an inconclusive outcome. Rule as the data show it: active = normalized growth mostly below about 0.91 (no sharp cut-off); inconclusive = no clear call, values can overlap the other calls; inactive = mostly above about 0.92. The list shows a part of the results.
Assay: chemical genetic growth profiling, strain panel (AID 1159580);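 also: tested at 20 µM; growth read once vehicle control cultures reached saturation at 30 °C; 1 = growth at the plate median or of vehicle wells; lower values mean less growth of the strain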
Conditions: S. cerevisiae deletion strains, growth OD

Measured: normalized growth

CCCCCCCCC(=O)NCc1ccc(O)c(OC)c1
inactive: locus YAL013W, strain DEP1, active compounds read low 0.99 | locus YAL021C, strain ccr4, active compounds read low 0.996 | locus YAL026C, strain drs2, active compounds read low 1.01 | locus YAL030W, strain snc1, active compounds read low 1 | locus YAL040C, strain CLN3, active compounds read low 0.982 | locus YBL061C, strain skt5, active compounds read low 1.01 | locus YBR009C, strain hhf1, active compounds read low 0.987 | locus YBR021W, strain FUR4, active compounds read low 0.958 | locus YBR023C, strain chs3, active compounds read low 0.989 | locus YBR171W, strain sec66, active compounds read low 0.983 | locus YBR229C, strain ROT2, active compounds read low 0.988 | locus YBR231C, strain swc5, active compounds read low 0.995 | locus YBR279W, strain paf1, active compounds read low 1.01 | locus YCL011C, strain gbp2, active compounds read low 0.981 | locus YCL016C, strain dcc1, active compounds read low 0.984 | locus YCL029C, strain bik1, active compounds read low 0.989 | locus YCL061C, strain MRC1 (second series), active compounds read low 0.994 | locus YCL061C, strain MRC1, active compounds read low 1 | locus YCL069W, strain vba3, active compounds read low 0.979 | locus YCR088W, strain abp1, active compounds read low 0.975 | locus YDL005C, strain med2, active compounds read low 0.995 | locus YDL035C, strain GPR1, active compounds read low 0.981 | locus YDL040C, strain nat1, active compounds read low 1 | locus YDL074C, strain BRE1, active compounds read low 0.981 | locus YDL101C, strain DUN1, active compounds read low 0.976 | locus YDL134C, strain PPH21, active compounds read low 0.976 | locus YDL185W, strain tfp1, active compounds read low 0.991 | locus YDL192W, strain arf1, active compounds read low 0.989 | locus YDR001C, strain nth1, active compounds read low 0.988 | locus YDR069C, strain doa4, active compounds read low 1 | locus YDR101C, strain arx1, active compounds read low 0.98 | locus YDR137W, strain rgp1, active compounds read low 1.03 | locus YDR150W, strain NUM1, active compounds read low 0.989 | locus YDR159W, strain sac3, active compounds read low 1.07 | locus YDR162C, strain NBP2, active compounds read low 1.01 | locus YDR195W, strain ref2 1.04 | locus YDR297W, strain sur2, active compounds read low 1 | locus YDR318W, strain mcm21, active compounds read low 0.965 | locus YDR334W, strain swr1, active compounds read low 0.997 | locus YDR335W, strain msn5, active compounds read low 1.01 | locus YDR363W, strain ESC2, active compounds read low 0.988 | locus YDR388W, active compounds read low 0.981 | locus YDR392W, strain spt3, active compounds read low 0.805 | locus YDR502C, strain sam2, active compounds read low 0.978 | locus YEL003W, strain gim4, active compounds read low 0.985 | locus YEL037C, strain rad23, active compounds read low 0.982 | locus YEL061C, strain CIN8 (second series), active compounds read low 0.982 | locus YEL061C, strain CIN8, active compounds read low 0.998 | locus YER002W, strain NOP16, active compounds read low 0.986 | locus YER015W, strain faa2, active compounds read low 1.01 | locus YER016W, strain bim1, active compounds read low 1.01 | locus YER110C, active compounds read low 0.981 | locus YER111C, strain swi4, active compounds read low 0.991 | locus YER155C, strain BEM2 (second series), active compounds read low 0.964 | locus YER155C, strain BEM2, active compounds read low 0.985 | locus YER167W, strain BCK2, active compounds read low 0.978 | locus YFR010W, strain ubp6, active compounds read low 1.02 | locus YGL078C, strain dbp3, active compounds read low 0.992 | locus YGL086W, strain mad1, active compounds read low 0.967 | locus YGL167C, strain pmr1, active compounds read low 1 | locus YGL173C, strain kem1, active compounds read low 1.01 | locus YGL227W, strain vid30, active compounds read low 0.971 | locus YGL240W, strain doc1, active compounds read low 0.994 | locus YGL248W, strain PDE1, active compounds read low 0.981 | locus YGL253W, strain hxk2, active compounds read low 1.03 | locus YGR078C, strain PAC10, active compounds read low 1.01 and 1 | locus YGR135W, strain pre9, active compounds read low 0.987 | locus YGR229C, strain SMI1, active compounds read low 1 | locus YGR252W, strain gcn5, active compounds read low 0.872 | locus YHR013C, strain ard1, active compounds read low 0.992 | locus YHR027C, strain rpn1, active compounds read low 1.02 | locus YHR030C, strain SLT2, active compounds read low 0.988 and 1.01 | locus YHR079C, strain IRE1 (second series), active compounds read low 0.985 | locus YHR079C, strain IRE1, active compounds read low 0.985 | locus YHR094C, strain hxt1, active compounds read low 0.979 | locus YHR129C, strain ARP1, active compounds read low 0.988 | locus YHR142W, strain chs7, active compounds read low 0.983 | locus YHR200W, strain rpn10, active compounds read low 0.981 | locus YIL066C, strain RNR3, active compounds read low 0.953 | locus YIL073C, strain SPO22, active compounds read low 0.958 | locus YIL125W, strain kgd1, active compounds read low 0.99 | locus YIR030C, strain dcg1, active compounds read low 0.983 | locus YJL092W, strain hpr5, active compounds read low 0.978 | locus YJL095W, strain BCK1 (second series), active compounds read low 1 | locus YJL095W, strain BCK1, active compounds read low 0.989 and 1 | locus YJL115W, strain asf1, active compounds read low 0.988 | locus YJL129C, strain trk1, active compounds read low 0.977 | locus YJL134W, strain LCB3, active compounds read low 0.989 | locus YJL154C, strain vps35, active compounds read low 0.983 | locus YJL164C, strain tpk1, active compounds read low 0.972 | locus YJL166W, strain qcr8, active compounds read low 0.991 | locus YJL168C, strain set2, active compounds read low 0.99 | locus YJL187C, strain SWE1 (second series), active compounds read low 0.978 | locus YJL187C, strain SWE1, active compounds read low 1.02 | locus YJR043C, strain POL32, active compounds read low 0.983 | locus YJR066W, strain TOR1, active compounds read low 0.91

From PubChem BioAssay AID1159580 (chemical genetic matrix, 2015)
